A selection: hits, their analogues and other compounds. The true share with any hit is near 6.6%.
Autofluor counter: compound fluorescence in toxin protease inhibitor counterscreen; compound autofluorescence counterscreen, microsphere flow cytometry; hits give high values; fluorescence intensity (no concentration beside the values); 3.1% of 360,000 active; AID 624483; in the data active means fluorescence intensity above about 16000; inconclusive means no clear call, values can overlap the other calls
Anthrax LF inh2: anthrax lethal factor protease inhibition; P15917; multiplex microsphere protease cleavage assay, LF; inhibition, % at 10 µM; 0.12% of 360,000 active; further: plate controls were buffer without enzyme for full effect and enzyme alone for no effect
Target sequence (P15917 whole entry, looked up): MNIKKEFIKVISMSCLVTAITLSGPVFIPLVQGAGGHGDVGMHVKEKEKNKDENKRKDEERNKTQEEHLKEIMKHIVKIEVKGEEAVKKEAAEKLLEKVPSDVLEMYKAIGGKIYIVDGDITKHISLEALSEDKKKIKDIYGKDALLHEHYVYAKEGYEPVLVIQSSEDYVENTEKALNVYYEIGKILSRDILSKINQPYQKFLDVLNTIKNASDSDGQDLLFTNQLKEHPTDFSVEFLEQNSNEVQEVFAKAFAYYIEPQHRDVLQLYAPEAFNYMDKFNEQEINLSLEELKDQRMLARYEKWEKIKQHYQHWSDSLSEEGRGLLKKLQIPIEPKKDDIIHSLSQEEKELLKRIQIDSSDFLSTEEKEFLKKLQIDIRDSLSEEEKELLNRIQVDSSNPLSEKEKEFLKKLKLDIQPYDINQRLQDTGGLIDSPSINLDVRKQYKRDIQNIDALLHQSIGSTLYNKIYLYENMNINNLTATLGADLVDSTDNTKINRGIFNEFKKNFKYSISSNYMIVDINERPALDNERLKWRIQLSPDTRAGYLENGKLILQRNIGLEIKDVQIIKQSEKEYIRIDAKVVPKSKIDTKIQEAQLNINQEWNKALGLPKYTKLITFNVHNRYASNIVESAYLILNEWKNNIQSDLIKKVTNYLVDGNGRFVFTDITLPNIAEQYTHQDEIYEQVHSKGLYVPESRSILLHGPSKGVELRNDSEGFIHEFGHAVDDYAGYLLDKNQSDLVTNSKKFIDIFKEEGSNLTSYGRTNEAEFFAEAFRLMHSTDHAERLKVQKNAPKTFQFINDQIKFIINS
GDH-TPI counter: counter-screen for M. tuberculosis FBA inhibitors: GDH-TPI coupled enzymes. inhibition, % at 4.8 µM. AID 588335. GDH-TPI coupled enzyme counterscreen, NADH absorbance. 1.2% of 360,000 active; in the data active means inhibition above about 30%;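 further: 0% = DMSO wells and 100% = wells lacking the enzyme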
Mtb FBA inh: inhibits M. tuberculosis FBA enzyme; P9WQA3; purified M. tuberculosis FBA, fluorescence read-out; inhibition, % at 1 µM; 2.3% of 360,000 active; AID 588726; in the data active means inhibition above about 27%;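 further: 0% = vehicle and 100% = reference inhibitor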
BoNT A protease: BoNT A light chain protease inhibition; multiplex microsphere protease substrate cleavage, flow cytometry; inhibition, % at 10 µM; 0.17% of 360,000 active; further: plate controls were buffer without enzyme for full effect and enzyme alone for no effect
BoNT-F LC inh: blocks Botulinum neurotoxin F light chain protease | Multiplex microsphere protease cleavage assay, flow cytometry | inhibition, % at 10 µM | 0.22% of 360,000 active | AID 588497; in the data active means inhibition above about 35%, passing the limit was not always enough; inconclusive means no clear call, values can overlap the other calls; further: plate controls were buffer without enzyme for full effect and enzyme alone for no effect
* = called active by the depositor; ? = inconclusive; . = not tested or not shown; + = active, no number. Unless noted, no stated cut-off is given here; in the data, active means inhibition above about 30%; inconclusive means no clear call, values can overlap the other calls; inactive means below that.

SMILES	Autofluor counter	Anthrax LF inh2	GDH-TPI counter	Mtb FBA inh	BoNT A protease	BoNT-F LC inh
CCS(=O)(=O)Nc1c(C(=O)OC)[nH]c2ccccc12	14385	-20	10	4	4	3
CCCCCn1c(SCC(=O)CC(=O)OCC)nc2cc(C(=O)N3CCC(C(N)=O)CC3)ccc2c1=O	4266	-4	-2	3	0	-1
COc1ccccc1-c1cc(C(=O)Nc2c(C)n(C)n(-c3ccccc3)c2=O)no1	16484*	-3	10	1	?	0
COc1ccccc1CNC(=O)c1c(N)n(CCCN2CCOCC2)c2nc3ccccc3nc12	18665*	1	14	82*	13	2
CCn1nc(C(=O)OCC(=O)c2c[nH]c3ccccc23)c2ccccc2c1=O	10209	38*	-8	0	45*	-18
COC(=O)c1ccc(OCC2c3cc(OC)c(OC)cc3CCN2C(C)=O)cc1 (stereo unspecified)	4054	7	-3	-2	0	-1
COc1ccc(C2Nc3ccccc3C(=O)N2Cc2ccccc2)cc1OC (stereo unspecified)	3692	-6	-1	74*	-2	?
CCC(C)c1ccc(O)c(N)c1 (stereo unspecified)	16286*	-3	13	-3	0	-3
COCCCNC(=O)CS(=O)(=O)Cc1nc(-c2cccc(OC)c2)oc1C	20516*	1	-6	2	-3	-4
N#Cc1nc(Cc2ccccc2)oc1N1CCCC1	4134	1	-3	2	3	-9
CC(=NCCN1CCCCC1)c1c(O)n(Cc2ccccc2)c(=O)[nH]c1=O	23910*	2	3	3	-1	2
Cc1cc(NC(=O)c2nn3cccnc3c2Cl)no1	21821*	-2	7	3	-4	-6
Cc1cc(N2CCCC2)nc2ccccc12	3315	-9	5	8	0	2
Cc1ccc(C(=O)NCC(=O)OCc2nnc(-c3ccc([N+](=O)[O-])cc3)o2)s1	3853	2	6	0	0	-5
Cc1ccc(-c2nc3cc(N)ccc3o2)cc1Br	3713	-16	9	1	-4	2
O=C(Nc1ccc2c(c1)OCO2)c1cc(-c2ccncc2)nc2ccccc12	3338	-11	-1	-5	2	-32
CC(=O)Nc1cc(NC(C)=O)ncn1	2808	10	5	1	2	-7
O=C(OCc1ccccc1Cl)c1cccnc1Cl	21281*	-3	-1	1	-3	-2
CC(C)S(=O)(=O)N1CCCC(c2cc(C(=O)NCc3ccccc3)no2)C1 (stereo unspecified)	3928	-2	9	-3	-1	-2
Cc1[nH]n(-c2ccc([N+](=O)[O-])cc2)c(=O)c1C=NCCN1CCN(C(=O)c2cccc(F)c2)CC1	3168	6	34*	-2	0	-5
O=C(Nc1ccc2c(c1)OCO2)c1csc([C@H]2C[C@H](O)[C@@H](CO)O2)n1	3113	-1	15	6	0	-6
CC(=O)c1ccc(OC(=O)Oc2ccc(C(C)=O)cc2)cc1	13106	-2	32*	1	3	24
COc1ccc(CCNC(=O)Nc2ccc3c(c2)c(=O)n(C)n3Cc2ccc(F)cc2)cc1OC	2738	10	10	118*	2	5
O=c1oc2ccccc2cc1-c1nnc(-c2cccc(Br)c2)o1	.	.	7	4	.	.
CCOC(=O)N/N=C/c1c(F)c(F)c(F)c(F)c1F	2470	-2	-1	-9	1	4
SMILES	Autofluor counter	Anthrax LF inh2	GDH-TPI counter	Mtb FBA inh	BoNT A protease	BoNT-F LC inh
CCOc1ccc(S(=O)(=O)N2CN3CCN(C3)C2)cc1	3743	8	12	-3	-2	-14
C(=NN=Cc1c[nH]c2ccccc12)c1c[nH]c2ccccc12	3939	-1	41*	-3	0	1
CC(=O)c1cccc(NC(=O)CSCc2ccccc2)c1	16402*	0	-1	-1	0	-3
O=C(NCc1cccnc1)c1cc(C2CCCCN2C(=O)CCCc2ccccc2)on1 (stereo unspecified)	3601	-6	-1	-1	0	4
Cc1nnc(Sc2c(N)n(C)c(=O)n(C)c2=O)s1	20250*	-7	-4	-1	0	-3
COc1cc(=O)n(C)c2cc(N(C)C)ccc12	3234	0	33*	156*	2	4
Cc1cc2cc(CNC(=O)c3ccco3)ccc2n1C	4270	-18	15	-2	28	-57
COC(CN(C(=O)CCl)C(C(=O)NC1CCCCC1)c1ccc(C)cc1)OC (stereo unspecified)	2721	-4	1	1	0	-13
Cc1ccccc1-c1csc(N)n1	4025	0	-3	0	-1	1
COc1nc(OC)nc(N2CCC(C(=O)NCc3ccco3)CC2)n1	19494*	0	4	0	2	2
COC(=O)c1nc(-c2ccccc2)oc1N1CCOCC1	4129	-7	1	146*	0	-2
CCc1nnc(NC(=O)CSc2nc(C)cs2)s1	3234	-12	0	0	1	0
CCN(CC)S(=O)(=O)c1ccc2c(c1)c(=O)c(C(=O)NCCOC)cn2C	9362	-12	16	0	-1	-3
O=C(O)c1ccc(N/N=C/c2ccc(-c3ccccc3)cc2)cc1	3327	-4	26	7	0	-1
Clc1ccc(-c2ccc(C=Nc3ccc(N4CCOCC4)cc3)o2)cc1	2526	-2	32*	-4	0	-8
CCCOc1ccc(C(CC(=O)O)NC(=O)C23CC4CC(CC(C4)C2)C3)cc1 (stereo unspecified)	23418*	-1	0	-1	0	0
COc1ccc(N2CCN(C(=O)Cc3ncc(C(F)(F)F)cc3Cl)CC2)cc1	23985*	-3	8	0	0	-2
COC(=O)NC1CSCC1OC(=O)CN1C(=O)c2ccccc2C1=O (stereo unspecified)	20984*	-1	-10	1	-2	-2
Cc1ccc(S(=O)(=O)N2CCCC2)cc1C(=O)NCc1ccccc1CN1CCCC1	4942	-6	-7	4	0	3
COc1ccccc1-n1c(SCC(=O)N2CCCC2)nnc1-c1ccccc1	4829	2	3	0	0	-4
CC(OC(=O)/C(C#N)=C/c1ccco1)C(=O)N(C)c1ccccc1 (stereo unspecified)	3510	-8	32*	-5	0	5
O=c1cc(C(F)(F)F)[nH]c2ccc(OC(F)(F)F)cc12	.	.	10	26	.	.
CNc1cc(C(F)(F)F)nc(-c2ccccn2)n1	19306*	0	9	2	?	3
COc1ccc(OC)c(NC(=O)NCCc2c[nH]c3ccccc23)c1	4356	4	0	6	-2	20
COC(=O)c1ccc(Oc2c(C)oc3c(CN4CCN(C)CC4)c(O)ccc3c2=O)cc1	8626	-1	22	+	-1	-8
C=CCN(CC=C)C(=S)Nc1ccccc1	22624*	-1	-7	-6	3	1
